Results taken from PubChem BioAssay (NCATS).
Results filed as inconclusive are left out. Calls of active or inactive are those of the source. Unless noted, calls come from the whole dose curve; as a rule, active = well fitted curve in the direction sought with a large enough effect; inconclusive = small, poorly fitted or top-dose-only effect, or another doubt; inactive = no such curve, though single readings can be large; an effect the other way counts as inactive or inconclusive.

How the values were obtained:
[1] = molecular target: Lysosomal acid glucosylceramidase (Homo sapiens) (UniProt P04062); experiment: Glucocerebrosidase-p2 (AID 348; in the data active = potency below about 10 µM; note: potency is the fitted concentration of half-maximal effect); details: purified GBA, blue fluorogenic substrate, 40 min
Sequence of Lysosomal acid glucosylceramidase (Homo sapiens) (P04062 whole entry, looked up): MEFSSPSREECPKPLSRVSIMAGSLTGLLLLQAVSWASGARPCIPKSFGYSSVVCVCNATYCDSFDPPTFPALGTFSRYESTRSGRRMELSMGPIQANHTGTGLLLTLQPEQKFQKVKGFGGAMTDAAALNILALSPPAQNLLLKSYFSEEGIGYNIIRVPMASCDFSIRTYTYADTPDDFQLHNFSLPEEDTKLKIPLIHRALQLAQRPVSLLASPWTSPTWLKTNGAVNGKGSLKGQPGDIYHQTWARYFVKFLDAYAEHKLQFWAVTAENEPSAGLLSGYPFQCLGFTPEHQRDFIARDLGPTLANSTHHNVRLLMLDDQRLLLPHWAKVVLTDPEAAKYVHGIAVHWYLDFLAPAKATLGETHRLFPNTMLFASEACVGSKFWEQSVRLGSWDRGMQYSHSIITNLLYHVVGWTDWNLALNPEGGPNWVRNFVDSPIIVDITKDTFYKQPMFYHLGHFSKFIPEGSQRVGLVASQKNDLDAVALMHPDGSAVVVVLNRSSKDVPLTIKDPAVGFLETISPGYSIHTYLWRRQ
In short: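 Normal human glucocerebrosidase (0.2 nM) with blue fluorogenic substrate (80 uM final) in citrate/phosphate pH 5.9 with 10mM sodium taurocholate, 0.01% tween-20; 40 min RT, NaOH/glycine stop; fluorescence Ex 365/Em 440; AC50 from a titration from 0.6 nM upwards.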

[2] = molecular target: Cytochrome P450 1A2 (Homo sapiens) (UniProt P05177); experiment: p450-cyp1a2 (AID 410; calls by dose curve; note: potency is the fitted concentration of half-maximal effect)
Sequence of Cytochrome P450 1A2 (Homo sapiens) (P05177 whole entry, looked up): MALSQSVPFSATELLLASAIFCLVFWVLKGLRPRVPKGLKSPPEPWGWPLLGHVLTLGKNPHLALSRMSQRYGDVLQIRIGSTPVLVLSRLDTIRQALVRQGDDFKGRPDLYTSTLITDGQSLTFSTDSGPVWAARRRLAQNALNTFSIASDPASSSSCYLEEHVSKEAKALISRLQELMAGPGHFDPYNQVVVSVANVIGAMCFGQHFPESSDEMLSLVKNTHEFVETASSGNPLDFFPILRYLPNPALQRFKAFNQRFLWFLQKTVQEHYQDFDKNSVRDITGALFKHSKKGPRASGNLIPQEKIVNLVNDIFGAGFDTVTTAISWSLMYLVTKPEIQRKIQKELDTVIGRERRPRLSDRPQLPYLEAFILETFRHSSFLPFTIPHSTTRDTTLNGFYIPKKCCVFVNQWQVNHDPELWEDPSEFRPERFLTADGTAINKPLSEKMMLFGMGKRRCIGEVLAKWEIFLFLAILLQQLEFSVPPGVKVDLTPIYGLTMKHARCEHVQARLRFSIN
In short: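 Luminescent demethylation readout: Luciferin-ME (100uM, equal to Km) turned over by 20nM CYP1A2 for 60 min at room temperature after NADPH regeneration addition, following 10 min compound preincubation. Normalization used 57 uM furafylline as full inhibition.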

[3] = Stat Signaling Pathway (AID 446; active = well fitted curve in either direction with a large enough effect, not every such curve was filed as active;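 note: ME-180 cervical cancer cells given 40 pM IL-6 alongside compound; SIE-controlled beta-lactamase reporter measured as 460/530 nm FRET emission ratio; % is set by controls: 0 for no effect and ±100 for the full control effect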); details: ME-180 SIE beta-lactamase reporter, IL-6 stimulated, 5 h; at 7.69 µM (top of the series) unless noted
In short: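 Overnight-plated ME-180 cells bearing a STAT Inducible Element beta-lactamase reporter; 5 h co-exposure to compound and 40 pM IL-6; values normalized to 300 pM IL-6 and 125 nM JAK inhibitor controls.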

[4] = molecular target: Glucocorticoid receptor (Homo sapiens) (UniProt P04150); experiment: GR-EFC Redistribution (AID 451; calls by dose curve; note: potency is the fitted concentration of half-maximal effect); details: CHO-K1 GR-EFC translocation, beta-gal luminescence, 2 h
Sequence of Glucocorticoid receptor (Homo sapiens) (P04150 whole entry, looked up, the tested form may be a part): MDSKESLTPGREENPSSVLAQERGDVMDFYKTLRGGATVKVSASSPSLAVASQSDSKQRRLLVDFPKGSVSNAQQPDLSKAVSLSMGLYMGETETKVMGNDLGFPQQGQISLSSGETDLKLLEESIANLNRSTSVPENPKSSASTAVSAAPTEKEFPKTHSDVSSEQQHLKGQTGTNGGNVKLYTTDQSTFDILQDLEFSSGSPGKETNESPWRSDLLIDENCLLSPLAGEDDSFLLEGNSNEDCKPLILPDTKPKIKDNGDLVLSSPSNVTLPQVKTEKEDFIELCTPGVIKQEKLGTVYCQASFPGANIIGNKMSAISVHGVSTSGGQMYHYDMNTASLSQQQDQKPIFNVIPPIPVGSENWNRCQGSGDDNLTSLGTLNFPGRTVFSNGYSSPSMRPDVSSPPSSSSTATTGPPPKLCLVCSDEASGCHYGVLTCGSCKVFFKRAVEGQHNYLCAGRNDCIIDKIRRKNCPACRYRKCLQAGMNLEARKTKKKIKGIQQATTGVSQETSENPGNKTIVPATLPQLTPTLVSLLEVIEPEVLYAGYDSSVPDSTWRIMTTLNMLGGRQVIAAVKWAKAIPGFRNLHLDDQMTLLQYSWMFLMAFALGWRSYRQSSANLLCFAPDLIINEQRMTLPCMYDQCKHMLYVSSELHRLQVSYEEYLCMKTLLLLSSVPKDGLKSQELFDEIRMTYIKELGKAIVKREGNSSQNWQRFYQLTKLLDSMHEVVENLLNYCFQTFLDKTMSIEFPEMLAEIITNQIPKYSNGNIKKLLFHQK
In short: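 CHO-K1 cells stably expressing nuclear-localized β-gal enzyme acceptor and GR fused C-terminally to the enzyme donor fragment; ligand-driven nuclear translocation restores β-gal by complementation. Compounds titrated up to 46 uM final, 2 h at 37 °C; luminescence read.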

[5] = molecular target: Mitogen-activated protein kinase 10 (Mus musculus) (UniProt Q61831); experiment: JNK3 AlphaScreen Assay (AID 530; active = well fitted curve in either direction with a large enough effect, not every such curve was filed as active;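 note: kinase came from lysate of stimulated human HepG2 cells; signal reports phosphorylation of biotinylated GST-cJun 1-79 at Ser73 with 10 µM ATP; % is set by controls: 0 for no effect and ±100 for the full control effect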)
In short: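 Phosphorylation of biotinylated GST-cJun(1-79) at Ser73 is measured by AlphaScreen proximity luminescence. Enzyme is JNK3 in HepG2 lysates activated with interleukin-1beta and tumor necrosis factor alpha; ATP is 10 uM final.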

[6] = molecular target: Cytochrome P450 3A4 (Homo sapiens) (UniProt P08684); experiment: qHTS Assay for Inhibitors and Substrates of Cytochrome P450 3A4 (AID 884); note: potency is the fitted concentration of half-maximal effect; nearly all actives have a fitted effect of over 50% in size
Sequence of Cytochrome P450 3A4 (Homo sapiens) (P08684 whole entry, looked up): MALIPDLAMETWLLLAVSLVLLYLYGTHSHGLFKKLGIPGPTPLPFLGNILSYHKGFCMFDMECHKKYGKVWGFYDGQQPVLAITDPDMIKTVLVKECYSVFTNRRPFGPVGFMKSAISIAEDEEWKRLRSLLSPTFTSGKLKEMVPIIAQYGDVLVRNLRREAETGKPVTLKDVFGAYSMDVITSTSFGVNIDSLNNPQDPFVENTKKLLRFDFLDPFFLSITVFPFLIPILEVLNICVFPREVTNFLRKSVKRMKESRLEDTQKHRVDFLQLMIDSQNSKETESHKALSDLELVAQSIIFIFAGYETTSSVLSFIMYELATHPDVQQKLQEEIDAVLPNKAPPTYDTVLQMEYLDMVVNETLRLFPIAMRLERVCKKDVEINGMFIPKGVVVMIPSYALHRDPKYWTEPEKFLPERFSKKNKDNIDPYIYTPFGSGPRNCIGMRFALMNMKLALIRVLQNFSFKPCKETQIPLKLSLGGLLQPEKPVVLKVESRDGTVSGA
In short: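 Luminescent readout of luciferin produced by CYP3A4 (20 nM) dealkylation of Luciferin-PPXE, 25 uM (its KM). NADPH-driven reaction ran 60 min at RT after 10 min compound preincubation; data scaled to 57 uM ketoconazole as 100% inhibition.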

[7] = molecular target: Cytochrome P450 3A4 (Homo sapiens) (UniProt P08684); experiment: qHTS Assay for Activators of Cytochrome P450 3A4 (AID 885); note: nearly all actives have a fitted effect of over 65% in size
In short: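 Using 20nM recombinant human CYP3A4 in potassium phosphate (200mM), substrate Luciferin-PPXE at 25uM, luminescent luciferin detection followed a 60-min RT NADPH reaction; data scaled to 57 uM ketoconazole.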

[8] = qHTS Assay for Lipid Storage Modulators (AID 1519; calls by dose curve); details: Drosophila S3 cells, BODIPY lipid droplet/cell ratio, laser cytometry, cells loaded with oleic acid; for activity change, negative = inhibition: at 57.5 µM (top of the series)
In short: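 Cells seeded at 5,000 per well were treated with compounds over a concentration series and loaded with oleic acid (400 uM, as added). Lipid droplet fluorescence (488 nm excitation, 500-530 nm channel) was read by laser-scanning cytometry and normalized to 20 uM Triacsin C.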

[9] = Primary qHTS for small molecule stabilizers of the endoplasmic reticulum resident proteome: Secreted ER Calcium Modulated Protein (SERCaMP) assay (AID 1508630); note: % is set by controls: 0 for no effect and ±100 for the full control effect
In short: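 The SH-SY5Y reporter protocol was run at 3 concentrations up to 38.3 uM (primary) or 11 concentrations (follow-up): 16 h compound, 100 nM thapsigargin for 4 h, then extracellular luciferase luminescence.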

[10] = molecular target: 3',5'-cyclic-AMP phosphodiesterase 4B (Homo sapiens) (UniProt Q07343); experiment: qHTS Assay for Inhibitors of PDE-IV (AID 607; active = well fitted activation curve with a large enough effect in the main read-out, with a control signal flat, not every such curve was filed as active; note: % of control where 0% means no effect)
Sequence of 3',5'-cyclic-AMP phosphodiesterase 4B (Homo sapiens) (Q07343 whole entry, looked up): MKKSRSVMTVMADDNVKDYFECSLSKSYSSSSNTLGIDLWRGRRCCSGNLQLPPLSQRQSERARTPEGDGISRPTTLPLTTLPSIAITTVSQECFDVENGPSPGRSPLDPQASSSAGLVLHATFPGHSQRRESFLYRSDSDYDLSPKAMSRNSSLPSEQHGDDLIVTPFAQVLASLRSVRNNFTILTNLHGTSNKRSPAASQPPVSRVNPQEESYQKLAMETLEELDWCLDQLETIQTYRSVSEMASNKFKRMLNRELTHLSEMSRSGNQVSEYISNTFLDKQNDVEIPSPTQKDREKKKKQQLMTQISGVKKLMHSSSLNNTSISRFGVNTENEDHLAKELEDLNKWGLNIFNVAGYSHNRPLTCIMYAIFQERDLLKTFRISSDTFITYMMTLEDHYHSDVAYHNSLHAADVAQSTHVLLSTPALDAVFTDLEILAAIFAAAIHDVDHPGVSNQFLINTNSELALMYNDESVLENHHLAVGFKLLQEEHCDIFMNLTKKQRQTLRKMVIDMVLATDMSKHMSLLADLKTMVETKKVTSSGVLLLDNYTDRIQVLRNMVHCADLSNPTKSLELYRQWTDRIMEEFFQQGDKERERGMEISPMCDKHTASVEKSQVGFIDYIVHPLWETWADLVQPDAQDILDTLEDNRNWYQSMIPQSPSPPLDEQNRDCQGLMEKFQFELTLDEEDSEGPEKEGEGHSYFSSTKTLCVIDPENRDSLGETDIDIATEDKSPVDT
In short: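 Live HEK293 cells with a modified cyclic nucleotide-gated (CNG) channel report intracellular cAMP via membrane-potential dye fluorescence (ex 535/em 590 nm). Endogenous PDE-IV was targeted. Compounds were tested at up to 22.9 uM final; RO 20-1724 100 uM served as control.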

[11] = molecular target: Cytochrome P450 2C19 (Homo sapiens) (UniProt P33261); experiment: qHTS Assay for Inhibitors and Substrates of Cytochrome P450 2C19 (AID 899); note: nearly all actives have a fitted effect of over 60% in size; note: potency is the fitted concentration of half-maximal effect
Sequence of Cytochrome P450 2C19 (Homo sapiens) (P33261 whole entry, looked up): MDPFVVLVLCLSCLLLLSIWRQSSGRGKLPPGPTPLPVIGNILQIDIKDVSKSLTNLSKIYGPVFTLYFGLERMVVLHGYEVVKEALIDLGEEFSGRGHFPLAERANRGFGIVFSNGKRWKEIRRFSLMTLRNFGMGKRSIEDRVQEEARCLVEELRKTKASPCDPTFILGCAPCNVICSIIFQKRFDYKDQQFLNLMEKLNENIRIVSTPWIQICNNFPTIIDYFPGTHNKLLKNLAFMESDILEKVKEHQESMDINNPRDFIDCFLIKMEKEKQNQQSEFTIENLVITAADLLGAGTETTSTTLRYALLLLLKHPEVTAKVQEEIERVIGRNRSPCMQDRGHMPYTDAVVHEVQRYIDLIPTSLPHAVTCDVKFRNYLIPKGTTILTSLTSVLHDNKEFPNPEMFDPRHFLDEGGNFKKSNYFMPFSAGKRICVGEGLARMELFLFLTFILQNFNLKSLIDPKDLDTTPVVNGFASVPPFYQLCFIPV
In short: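 In 50mM KPO4, the reaction held 5nM enzyme and KM-level (10uM) Luciferin-H EGE; it ran 60 min at 37C after NADPH regeneration and a 10 min compound preincubation. Luminescence values were scaled to 57uM ketoconazole as complete inhibition.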

[12] = molecular target: Glucocorticoid receptor (Homo sapiens) (UniProt P04150); experiment: GR-GFP Redistribution (AID 450;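 active = compounds whose dose series gives a full or clear partial fitted curve of increased nuclear translocation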; note: potency is the fitted concentration of half-maximal effect); details: U2OS GR-GFP nuclear translocation, laser cytometry, 2 h
[13] = Confirmation and Secondary Assay for Modulators of Hemoglobin Beta Chain Splicing at IVS2 654 locus (AID 910);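 note: per-well total GFP intensity by laser scanning cytometry after 2-day treatment; % of control where 0% means no effect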
In short: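 HeLa cells stably carrying EGFP interrupted by mutant beta-globin IVS2-654 intron (CMV-driven) were treated with compound for 2 days at 37C; corrected splicing was scored as total peak GFP intensity per well (488 nm excitation, 500-520 nm emission).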

[14] = Confirmation and Secondary Assay for Modulators of Hemoglobin Beta Chain Splicing at IVS2 705 locus (AID 930);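 note: HeLa cells stably expressing the EGFP-705 splicing reporter; GFP fluorescence per well restored by corrected splicing of the IVS2-705 intron in EGFP; % of control where 0% means no effect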
In short: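 Assay measures total GFP intensity per well in HeLa EGFP-705 cells after 2 days with compound; mis-splicing normally truncates EGFP, so fluorescence indicates corrected splicing.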

[15] = molecular target: Ubiquitin carboxyl-terminal hydrolase 1 (Homo sapiens) (UniProt O94782); experiment: Inhibitors of USP1/UAF1: Pilot qHTS (AID 504865);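 note: rhodamine fluorescence freed from ubiquitin-rhodamine substrate followed over time; top concentration of the series differs between compounds; % is set by controls: 0 for no effect and ±100 for the full control effect; nearly all actives have a fitted effect of over 35% in size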
Sequence of Ubiquitin carboxyl-terminal hydrolase 1 (Homo sapiens) (O94782 whole entry, looked up): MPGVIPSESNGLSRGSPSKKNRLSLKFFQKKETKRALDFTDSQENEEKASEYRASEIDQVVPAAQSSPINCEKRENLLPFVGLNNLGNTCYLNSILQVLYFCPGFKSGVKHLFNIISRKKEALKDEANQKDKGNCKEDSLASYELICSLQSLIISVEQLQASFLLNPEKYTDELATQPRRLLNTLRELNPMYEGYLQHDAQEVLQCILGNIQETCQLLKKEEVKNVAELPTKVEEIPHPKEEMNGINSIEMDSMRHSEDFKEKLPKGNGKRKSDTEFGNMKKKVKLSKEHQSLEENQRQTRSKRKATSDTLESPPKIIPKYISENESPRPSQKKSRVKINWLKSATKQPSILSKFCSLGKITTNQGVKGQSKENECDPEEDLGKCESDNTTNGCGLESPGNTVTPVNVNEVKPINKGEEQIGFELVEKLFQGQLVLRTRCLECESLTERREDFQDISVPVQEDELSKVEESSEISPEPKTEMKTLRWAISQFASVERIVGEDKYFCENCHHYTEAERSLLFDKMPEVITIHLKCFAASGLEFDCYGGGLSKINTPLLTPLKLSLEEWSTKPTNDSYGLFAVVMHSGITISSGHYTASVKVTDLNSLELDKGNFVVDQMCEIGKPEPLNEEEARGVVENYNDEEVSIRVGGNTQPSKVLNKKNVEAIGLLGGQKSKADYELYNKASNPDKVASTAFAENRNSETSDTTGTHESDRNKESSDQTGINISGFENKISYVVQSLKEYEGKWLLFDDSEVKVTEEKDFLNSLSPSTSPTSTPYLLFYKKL
In short: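 In 50mM HEPES pH 7.8 containing 0.5mM EDTA, 1mM TCEP, 0.1 mg/ml BSA and 0.01% Tween-20, 1nM USP1/UAF1 is exposed to compound for 15 min, then Ub-Rho (150nM final) is added and fluorescence is read over time.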

[16] = AP1 Signaling Pathway (AID 357; active = well fitted curve in either direction with a large enough effect, not every such curve was filed as active;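 note: ME-180 reporter cells stimulated with EGF at its EC50 level; % is set by controls: 0 for no effect and ±100 for the full control effect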); details: ME-180 (cervical carcinoma) AP-1-bla reporter, EGF-induced, beta-lactamase ratio, 5 h; at 7.69 µM (top of the series) unless noted
In short: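 Modulation of EGF-driven AP-1 transcription was assessed with a beta-lactamase reporter in ME-180 cells. Compound and EC50 EGF were co-incubated 5 hours at 37 °C before 2.5-hour CCF4 loading at room temperature and dual-emission reading.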

[17] = NFAT Signaling Pathway (AID 444; active = well fitted curve in either direction with a large enough effect, not every such curve was filed as active); details: Jurkat NFAT-bla M1, carbachol, beta-lactamase ratio, 5 h; at 7.69 µM (top of the series) unless noted
In short: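 Jurkat cells carrying an NFAT-driven β-lactamase reporter and co-transfected muscarinic M1 receptor were treated with compound plus carbachol (1 uM final, an EC50 level) for 5 h at 37 °C. CCF4 loading followed for 1 h at RT; 460/530 nm ratio gave %activity.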

[18] = measured here: cell count channel max response
[19] = measured here: lipid channel max response

O=C(c1cnccn1)N1CCC2(CCCN(C(c3ccccc3)c3ccccc3)C2)CC1
Potency [1]: > 11.4 µM (inactive) | Potency [2]: 20 µM (active) | activity, negative = inhibition [3]: 14% (inactive) | Potency [4]: > 46 µM (inactive) | Potency [5]: inactive | Potency [6]: 1.58 µM (active) | Potency [7]: inactive | activity change, negative = inhibition [8]: 0.62% (inactive) | max response [8, 18]: 6.86% | max response [8, 19]: 7.68% | outcome [9]: inactive

COC(=O)N1CCC2(CCCN(c3ccncc3)C2)CC1
Potency [1]: > 11.4 µM (inactive) | activity, negative = inhibition [3]: 5.05% (inactive) | Potency [4]: > 46 µM (inactive) | Potency [5]: inactive | Potency [10]: inactive | Potency [11]: inactive | activity change, negative = inhibition [8]: 5.16% (inactive) | max response [8, 18]: 21.3% | max response [8, 19]: 29.2% | outcome [9]: inactive

Cc1noc(C)c1-c1ccc2ncnc(NC3CC3)c2c1
Potency [1]: > 11.4 µM (inactive) | Potency [12]: > 46 µM (inactive) | Potency [4]: > 46 µM (inactive) | Potency [5]: inactive | Potency [10]: inactive | Potency [13]: inactive | outcome [14]: inactive | activity change, negative = inhibition [8]: -8.16% (inactive) | max response [8, 18]: -21.4% | max response [8, 19]: -28.4% | Potency [15]: inactive | outcome [9]: inactive

Cc1cccc(CNc2nc(-c3c(C)noc3C)nc3ccccc23)c1
Potency [1]: > 11.4 µM (inactive) | activity, negative = inhibition [3]: -28.8% (inactive) | Potency [12]: > 46 µM (inactive) | Potency [4]: > 46 µM (inactive) | Potency [5]: inactive | Potency [13]: inactive | outcome [14]: inactive | activity change, negative = inhibition [8]: 11.8% (inactive) | max response [8, 18]: -6.95% | max response [8, 19]: 4.27% | outcome [9]: inactive

CN(C)C(=O)c1ccc(-c2cncnc2NCc2cccs2)cc1
activity change, negative = inhibition [16]: 8.21% (inactive) | Potency [2]: 20 µM (active) | activity change, negative = inhibition [17]: 6.04% (inactive) | activity, negative = inhibition [3]: 17.8% (inactive) | Potency [12]: > 46 µM (inactive) | Potency [4]: > 46 µM (inactive) | Potency [5]: inactive | Potency [10]: inactive | Potency [6]: 3.16 µM (active) | Potency [7]: inactive | Potency [13]: inactive | outcome [14]: inactive | activity change, negative = inhibition [8]: 6.52% (inactive) | max response [8, 18]: 22.2% | max response [8, 19]: 27.8% | Potency [15]: inactive | outcome [9]: inactive

Cc1cnc(CNc2cc(-c3ccoc3)ncn2)cn1
activity change, negative = inhibition [16]: -2.94% (inactive) | Potency [2]: 25.1 µM (active) | activity change, negative = inhibition [17]: 1.34% (inactive) | activity, negative = inhibition [3]: -9.44% (inactive) | Potency [12]: > 46 µM (inactive) | Potency [4]: > 46 µM (inactive) | Potency [5]: inactive | Potency [10]: inactive | Potency [13]: inactive | outcome [14]: inactive | activity change, negative = inhibition [8]: 3.62% (inactive) | max response [8, 18]: 9.95% | max response [8, 19]: 14.7% | outcome [9]: inactive

O=C(Oc1ccccc1)N1CCC[C@@]2(CCN(c3ccncc3)C2)C1
Potency [1]: > 11.4 µM (inactive) | Potency [2]: 20 µM (active) | activity, negative = inhibition [3]: -2.61% (inactive) | Potency [4]: > 46 µM (inactive) | Potency [5]: inactive | Potency [10]: inactive | Potency [7]: inactive | Potency [11]: 5.01 µM (active) | activity change, negative = inhibition [8]: 4.19% (inactive) | max response [8, 18]: 13.6% | max response [8, 19]: 23.8% | outcome [9]: inactive
